This is a sample that favours compounds with a hit; in the whole collection about 3.4% have one here.
MITF primary: MITF inhibitors, primary screen, biochemical, AlphaScreen, human; AlphaScreen MITF homodimerization, bead proximity signal; inhibition, % at 2.6 µM; hit rate 0.91% among 650,000; AID 1259374, 2018; in the data active = inhibition above about 50%;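 note: 0% = vehicle wells with protein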
Target sequence (O75030 whole entry, looked up): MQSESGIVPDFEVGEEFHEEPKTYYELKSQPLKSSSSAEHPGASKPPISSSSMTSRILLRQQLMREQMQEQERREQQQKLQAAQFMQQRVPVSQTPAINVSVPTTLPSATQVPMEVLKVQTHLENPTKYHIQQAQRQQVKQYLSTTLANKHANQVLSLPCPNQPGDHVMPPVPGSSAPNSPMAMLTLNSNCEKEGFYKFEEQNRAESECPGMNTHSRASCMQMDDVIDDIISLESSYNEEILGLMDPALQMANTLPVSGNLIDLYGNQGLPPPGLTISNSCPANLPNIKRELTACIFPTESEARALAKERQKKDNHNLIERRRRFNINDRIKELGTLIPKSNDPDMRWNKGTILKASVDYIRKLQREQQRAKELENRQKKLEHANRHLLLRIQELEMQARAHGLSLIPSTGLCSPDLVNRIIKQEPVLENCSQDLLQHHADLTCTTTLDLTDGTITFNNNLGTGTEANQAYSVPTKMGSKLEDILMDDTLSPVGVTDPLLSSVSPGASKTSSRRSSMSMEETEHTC
GPR151 activ: activators of human GPR151, primary screen, cell-based, PathHunter beta-arrestin, luminescence | PathHunter beta-arrestin GPR151 cells | activation, % at 11.2 µM | hit rate 1% among 650,000 | G-protein coupled receptor 151 (Homo sapiens), Q8TDV0; in the data active = activation above about 4.9%;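 note: 0% = median of compound wells and 100% = cells with positive control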
TEAD-YAP block: TEAD-YAP interaction inhibition, primary screen, TEAD-YAP interaction inhibitor project, luminescence, HEK-TIYL cells; TEAD-Gal4/YAP UAS-luciferase luminescence; hit rate 1.4% among 640,000; AID 1259422, 2018; inhibition, % at 9.12 µM; in the data active = inhibition above about 32%;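 note: 0% = median of test compound wells and 100% = reference inhibitor wells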
FBW7 activator: FBW7 E3 ligase activators, primary screen, biochemical, AlphaScreen, human; F-box/WD repeat-containing protein 7 (Homo sapiens), Q969H0; AlphaScreen FBW7–phospho-cyclin E peptide binding, activator screen; normalized activity (activation), % at 26.1 µM; hit rate 0.13% among 650,000; in the data active = normalized activity above about 1.9%;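 note: purified mutant Fbw7 with reduced substrate affinity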
MITF inh conf: MITF inhibitors, retest of hits, confirmation, biochemical, AlphaScreen, triplicate; inhibition, % at 2.6 µM; shares compounds with MITF primary; AID 1259372, 2018; AlphaScreen MITF homodimerization, biotin/His-MITF beads; hit rate 16% among 4,700;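 active = inhibition above a cutoff derived from the DMSO control wells, cut at about 28% in these data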;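 note: 0% = MITF dimer wells with DMSO only; inhibitors lower the bead chemiluminescence by keeping MITF from dimerizing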
AlphaScreen DR: AlphaScreen optical interference compounds, dose response, counter-screen, biochemical, HTS; IC50, µM; hit rate 6% among 480; AlphaScreen optical interference counterscreen, cell-free; shares compounds with MITF primary; call rule not given here
AlphaScreen intf2: AlphaScreen optical interference compounds, counter-screen for MITF inhibitor project, biochemical, triplicate; shares compounds with MITF primary; LysRS AlphaScreen counterscreen, signal interference; inhibition, % at 2.6 µM; hit rate 7.6% among 4,700;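 active = inhibition above a cutoff derived from the DMSO control wells, cut at about 30% in these data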
Active calls of the source: *; / = no result shown.

SMILES	MITF primary	GPR151 activ	TEAD-YAP block	FBW7 activator	MITF inh conf	AlphaScreen intf2	others
c1ccc(CN2CCN(C3CCCCCC3)CC2)cc1	70.0*	-0.9	1.8	-0.3	7.5	16.8
Cc1cccn2c(CNCCSc3nccn3C)c(C(=O)N3CCCCC3)nc12	4.8	0.7	-4.8	-0.1	/	/
COc1ccc(CN(C)CCc2ccccn2)c(OC)c1OC	58.0*	0.8	-0.3	0.0	12.8	15.2
c1ccc(CN2CCC(NCc3ccc(-n4ccnc4)cc3)CC2)cc1	51.5*	2.6	2.5	0.1	11.4	16.7
O=C(NCc1ccco1)c1ccc(Br)cc1	14.2	1.5	2.2	0.4	/	/
CC1CCCN(C(=O)CSc2nc3cc4c(cc3cc2C#N)OCCO4)C1 (stereo not given)	-11.1	1.1	-17.0	0.2	/	/
CC(C)(C)c1ccc(CSc2nc3ccccc3c(=O)n2CCc2ccc(S(N)(=O)=O)cc2)cc1	-1.5	-0.3	-8.9	-0.1	/	/
CCCCCCCCCCCCCCCCCC(=O)OCC	-12.8	-0.5	/	/	/	/
NCc1nc2ccc(Cc3ccc4nc(CN)[nH]c4c3)cc2[nH]1	104.9*	-0.8	-4.4	0.3	83.7*	100.3*
COC(=O)c1cc(CNCC(c2ccco2)N2CCCCC2)oc1C (stereo not given)	75.6*	-0.1	-4.0	-0.2	11.1	16.3
CCc1ccc(NC(=O)CSc2nnc(-c3ccncc3)n2CCCN(C)C)cc1	88.2*	-0.7	3.0	-0.1	8.4	12.4
COc1ccc(C(=O)N2CCN(Cc3cc(OC)c(OC)c(OC)c3)CC2)cc1	72.2*	-0.6	-8.9	0.9	5.4	-0.7
CNS(=O)(=O)c1ccc(N/C=C(\C#N)c2nc3ccccc3o2)cc1	12.3	1.4	-29.9	0.3	/	/
O=[N+]([O-])c1ccccc1CN1CCN(Cc2ccncc2)CC1	65.2*	0.3	-2.5	0.0	2.9	1.0
O=C(O)CC(CCc1ccccc1)CC(=O)O	61.1*	0.1	18.0	0.4	18.3	15.7
COc1cccc(CN2CCN(Cc3ccccc3C)CC2)c1OC	77.3*	-0.7	-3.0	-0.5	5.0	11.8
O=[N+]([O-])c1ccccc1CN1CCN(Cc2c[nH]c3ccccc23)CC1	61.5*	-1.0	10.7	0.1	5.7	-8.5
CC(C)[C@H]1NC(=O)[C@H]2CN(C(=O)NCc3ccccc3)CCN2C1=O	70.0*	-1.0	6.1	-0.3	68.5*	-2.8	AlphaScreen DR=>6.48
CC1(c2ccc3c(c2)OCCO3)NC(=O)N(CCOc2ccccc2Cl)C1=O (stereo not given)	-3.1	0.0	5.2	-0.1	/	/
COc1ccc(CN2CCN(Cc3ccccc3[N+](=O)[O-])CC2)cc1OC	66.6*	0.3	-5.4	-0.2	-3.4	-5.8
Cc1ncsc1CCCNC1CCN(c2ccc(C(=O)NC3CCCC3)cc2)CC1	-1.9	0.6	-2.9	-0.2	/	/
COc1ccccc1C(=O)NCCn1cc(SCC(=O)Nc2ccc(C)cc2)c2ccccc21	-1.6	-0.1	1.2	-0.2	/	/
Clc1ccccc1CN1CCN(C2CCN(Cc3ccccc3)CC2)CC1	36.0	0.2	3.2	0.2	/	/
CC1(C)OC(=O)C(=CN=C(N)Nc2nc3ccccc3o2)C(=O)O1	11.2	0.9	-2.9	0.1	/	/
CCCNc1ccc2ncc(-c3ccc(N4CCOCC4)cc3)n2n1	8.0	0.4	9.5	-0.2	/	/
SMILES	MITF primary	GPR151 activ	TEAD-YAP block	FBW7 activator	MITF inh conf	AlphaScreen intf2	others
Cc1cc(C(=O)N/N=C/c2ccc(O)c(O)c2O)c(C)n1-c1ccccc1	39.2	0.8	6.8	-1.2	/	/
O=C(N/N=C/c1cccc2cccnc12)c1cccc([N+](=O)[O-])c1	53.0*	-2.7	4.8	-0.1	55.8*	100.3*
CC1(C)CC(=O)C2=C(C1)N(c1ccc(Br)cc1)C(N)=C(C#N)C2c1ccc(C(C)(C)C)s1 (stereo not given)	52.2*	-2.0	-4.9	0.0	16.1	-0.4
CC(C)(C)NC(=O)CN1CCN(c2nc3c(c(=O)[nH]2)CCCC3)CC1	-4.2	-0.4	-4.3	0.0	/	/
CC(C(=O)N1CCCC1)N1CCN(C(c2ccccc2)c2ccccc2)CC1 (stereo not given)	84.8*	-1.7	1.1	-0.2	4.6	15.4
O=C(CC(NCc1ccccn1)C(=O)O)Nc1ccc(Oc2ccccc2)cc1 (stereo not given)	90.5*	1.7	1.7	-0.4	95.2*	100.3*
COCCNC(=O)C(c1ccccc1)N(CCC(C)C)C(=O)Cn1nnc2ccccc21 (stereo not given)	3.2	0.3	-8.3	-0.1	/	/
O=c1cc(-c2cc3ccccc3oc2=O)c2ccc(O)c(CN3CCN(CCO)CC3)c2o1	11.5	-1.6	13.8	0.2	/	/
CN(CCc1ccccn1)Cc1c[nH]c2ccccc12	73.9*	-1.5	-6.1	0.1	5.6	5.2
Cc1ccccc1CN1CCN(CC2CC3C=CC2C3)CC1 (stereo not given)	76.6*	-1.8	1.2	-0.3	-1.3	12.3
CCC(=Nc1ccccc1OC)C1=C(O)CCCC1=O	12.9	3.4	14.1	-0.1	/	/
O=C(/C=C/c1ccco1)NC(=S)Nc1cc(C(=O)O)ccc1Cl	63.4*	-1.1	9.6	0.0	68.7*	6.8	AlphaScreen DR=>6.48
COc1ccc(CN2CCN(CC3CC4C=CC3C4)CC2)c(OC)c1OC (stereo not given)	70.5*	-0.5	1.6	-0.1	-3.9	-6.8
COc1ccc(C(=O)Nc2ccc3c(c2)OC(F)(F)O3)cc1OC	-0.5	-0.1	-7.1	-0.1	/	/
O=C(Nc1ccc(-c2nc3ccccc3o2)cc1)c1ccccc1Br	-4.8	0.6	-79.3	-0.2	/	/
COc1ccc(CN2CCN(Cc3ccccc3C)CC2)cc1OC	62.3*	-0.8	10.0	0.1	5.0	14.0
O=S(=O)(CCN1CCCCC1)Oc1ccccc1	57.9*	-0.5	-7.2	0.3	7.2	18.5
O=C(Cc1cccc(F)c1)N1CCC(O)(c2ccccn2)CC1	-3.8	0.0	0.4	-0.1	/	/
CCC(C)c1ccccc1OCCCN1CCN(CC)CC1 (stereo not given)	63.2*	0.0	5.0	-0.5	14.3	19.4
COc1ccc(NC(=O)Nc2nnc(SCc3ccc(F)cc3)s2)cc1	3.5	1.2	-9.2	-0.2	/	/
O=[N+]([O-])c1cccc(C2=CC(c3cc(Br)ccc3F)n3nnnc3N2)c1 (stereo not given)	17.1	-1.7	11.2	0.1	/	/
CS(=O)(=O)N(CC(=O)NC1CC2CCC1C2)c1cc(Cl)c(Cl)cc1Cl (stereo not given)	4.1	1.3	5.1	0.1	/	/

Assay outcomes (PubChem)
